Compound activity deposited in PubChem by National Center for Advancing Translational Sciences (NCATS).
Hits are enriched below; roughly 11% of the tested compounds scored in any of these assays.
HPGD block: blocks human HPGD enzyme activity | P15428 | purified HPGD, NADH fluorescence kinetic, PGE2 substrate | Potency, µM, actives largely listed as inhibitors | hit rate 4.3% among 150,000 | AID 894
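NADH formation kinetics: reaction with 30 uM PGE2 and 1 mM NAD+ (final), 20 nM enzyme, Tris-HCl pH 8 with Tween 20, after 15 min compound preincubation at room temperature. Fluorescence change, last versus first of five reads.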
ALDH1A1 inh: inhibitors of human aldehyde dehydrogenase 1A1; Purified ALDH1A1, NADH fluorescence, propionaldehyde substrate; hit rate 7.3% among 220,000; Potency, µM (highest dose often 75.3 µM), usual class: inhibitors; P00352
Target sequence (P00352 whole entry, looked up): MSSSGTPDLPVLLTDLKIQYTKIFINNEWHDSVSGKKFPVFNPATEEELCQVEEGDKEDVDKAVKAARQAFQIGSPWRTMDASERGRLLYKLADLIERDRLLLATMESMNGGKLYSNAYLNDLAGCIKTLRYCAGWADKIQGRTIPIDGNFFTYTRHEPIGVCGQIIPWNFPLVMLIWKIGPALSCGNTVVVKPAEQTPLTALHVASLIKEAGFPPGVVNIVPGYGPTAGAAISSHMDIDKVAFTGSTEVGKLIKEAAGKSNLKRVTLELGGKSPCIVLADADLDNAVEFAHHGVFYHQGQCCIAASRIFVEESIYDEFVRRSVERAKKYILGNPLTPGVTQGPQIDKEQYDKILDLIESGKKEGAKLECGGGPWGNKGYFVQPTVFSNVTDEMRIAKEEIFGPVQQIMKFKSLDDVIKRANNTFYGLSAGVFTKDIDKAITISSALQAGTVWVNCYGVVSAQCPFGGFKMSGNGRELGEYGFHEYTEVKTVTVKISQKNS
PNC inhibitor: blocks assembly of the perinucleolar compartment. AID 2417. PC3M PTB-GFP, PNC prevalence imaging, 16 h; stronger effect = lower value. hit rate 3.1% among 140,000. activity change (PNC), negative = inhibition, % at 10 µM;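 active means readout at or below -70, meaning at least 70% loss of cells showing the perinucleolar compartment, a nuclear body marking cancer cells; inconclusive means readout between -30 and a set limit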
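Read-out is percentage of cells bearing a perinucleolar compartment, from automated 20x imaging of fixed, Hoechst-stained PC3M PTB-GFP cells. Cells were seeded 4 h, then exposed 16 h to compound (23 nl of library stock) in duplicate plates.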
Each line names hits and unclear results; the compound was inactive in the other large screens. Unless noted, the call rests on the fitted dose curve; in most records, active means well fitted inhibition curve with a large enough effect (not every such curve was filed as active); inconclusive means small, poorly fitted or top-dose-only effect, or another doubt; inactive means no such curve, though single readings can be large or run the other way.

CCCN(C/C=C/I)C1CCc2cccc(O)c2C1 (stereo not drawn)	none (no result: HPGD block, PNC inhibitor)
CNS(=O)(=O)c1cccc(C(=O)OCC(=O)N(CCC#N)c2ccccc2)c1	none (no result: HPGD block, PNC inhibitor)
O=C(N/N=C/c1ccco1)c1ccc2nc[nH]c2c1	none (no result: HPGD block, PNC inhibitor)
CNC(=O)c1ccccc1NC(=O)c1c(O)c2c([nH]c1=O)CCCC2	ALDH1A1 inh inconclusive
CNC(=O)CN(Cc1ccccc1)S(=O)(=O)c1ccccc1	none
Cc1cccc2c3nc4ccccc4nc3n(CCCN3C(=O)c4ccccc4C3=O)c12	none
CC1(c2ccccc2)NC(=O)N(CC#N)C1=O (stereo not drawn)	none (no result: HPGD block, PNC inhibitor)
CCCS(=O)(=O)c1c(S(=O)(=O)CCC)c2c(C)cccn2c1C(=O)OC	HPGD block inconclusive, ALDH1A1 inh inconclusive
CCC1=NN2C(=N)/C(=C\c3ccc(SCc4ccco4)o3)C(=O)N=C2S1	none
Cc1cc(O)c(C=O)c2c1C(=O)Oc1c(C)c(O)c3c(c1O2)C(O)OC3=O (stereo not drawn)	HPGD block 10µM, ALDH1A1 inh inconclusive (no result: PNC inhibitor)
C=CCNC(=O)C(C)Sc1ccc(Cl)cc1 (stereo not drawn)	HPGD block inconclusive
O=c1c2c3c(sc2nc2n1CCCC2)CCCCC3	none
Cn1c(SCC(=O)N2c3ccccc3CCc3ccccc32)nnc1-c1ccc(O)cc1	PNC inhibitor inconclusive
CCOc1cc(/C=N/N=C2/NC(=O)C(CC(=O)O)S2)ccc1OCc1ccccc1Cl (stereo not drawn)	none (no result: HPGD block, PNC inhibitor)
CC(CCc1ccccc1)NC(=O)COC(=O)C1CCC(C(C)(C)C)CC1 (stereo not drawn)	ALDH1A1 inh inconclusive
C=CCOc1ccc(/C=N/NC(=O)CN2CCOCC2)cc1OCC	none (no result: HPGD block, PNC inhibitor)
Cc1ccc(C(=O)c2no[n+]([O-])c2C(=O)c2ccc(C)cc2)cc1	HPGD block 20µM, ALDH1A1 inh 0.501µM
COc1ccccc1/C=C/C=N/n1c(C2CCCCC2)n[nH]c1=S	HPGD block 7.1µM, ALDH1A1 inh inconclusive
COC1(C)CCC2OC2(C)CCC2C1CC2(C)C (stereo not drawn)	ALDH1A1 inh inconclusive (no result: PNC inhibitor)
Cc1nccn1S(=O)(=O)c1cc([N+](=O)[O-])ccc1Cl	ALDH1A1 inh inconclusive
O=C(CN(Cc1ccccc1)S(=O)(=O)c1ccccc1)N/N=C/c1ccc2c(c1)OCO2	HPGD block 11µM, ALDH1A1 inh inconclusive
COc1cc(NC(=S)NC2CC(C)(C)NC(C)(C)C2)c(OC)cc1Cl	none (no result: HPGD block, PNC inhibitor)
O=C(CSc1nnc(NC2CCCCC2)s1)Nc1ccc2c(c1)C(=O)c1ccccc1C2=O	ALDH1A1 inh 12.6µM (no result: HPGD block, PNC inhibitor)
CC(C)C(=O)NC(=S)Nc1ccc(S(=O)(=O)NC(C)(C)C)cc1	HPGD block inconclusive, ALDH1A1 inh inconclusive, PNC inhibitor -107
Cc1cccc(C)c1NC(=O)CNc1ncnc2sc(C)c(C)c12	none
Cc1ccc(N2C(=O)[C@@H]3C(C(=O)C(c4ccccc4)c4ccccc4)=NN[C@@H]3C2=O)cc1	ALDH1A1 inh 22µM, PNC inhibitor inconclusive
Cc1nc(-c2cccc(NS(C)(=O)=O)c2)cs1	PNC inhibitor inconclusive
O=C(O)CCCNC(=O)CC1S/C(=N/N=C/c2ccccc2O)NC1=O (stereo not drawn)	none (no result: HPGD block, PNC inhibitor)
CCOc1ccc(C2NC(=O)c3ccccc3O2)cc1 (stereo not drawn)	ALDH1A1 inh 22.4µM
COc1ccccc1CCC(=O)Nc1ccc(C)cc1Cl	none (no result: HPGD block, PNC inhibitor)
Oc1cc2c(cc1C(c1ccc(Br)cc1)N1CCCC1)OCO2 (stereo not drawn)	ALDH1A1 inh 2µM (no result: HPGD block, PNC inhibitor)
CCOC(=O)c1ccccc1OC(=O)CS(=O)c1ccccc1[N+](=O)[O-] (stereo not drawn)	ALDH1A1 inh 22µM (no result: HPGD block, PNC inhibitor)
COc1ccc(N/C(C)=C2/C(=O)C(=O)N(CCO)C2c2ccc([N+](=O)[O-])cc2)cc1 (stereo not drawn)	ALDH1A1 inh 11µM, PNC inhibitor inconclusive
CCNC(=S)Nc1cc(-c2ccc(Cl)cc2)[nH]n1	ALDH1A1 inh 1.3µM (no result: HPGD block, PNC inhibitor)
O=C(COc1ccc(Br)cc1)c1ccc2c(c1)CCCC2	none
O=C(NCc1ccc2c(c1)OCO2)c1ccccc1	none (no result: HPGD block, PNC inhibitor)
CN(C)c1ccc(/C=N/NC(=O)c2ccc3nc[nH]c3c2)cc1	ALDH1A1 inh 18µM (no result: HPGD block, PNC inhibitor)
O=C(O)C12CC3CC(C1)CC(n1ncc(N4CCN(c5ccccc5)CC4)c(Cl)c1=O)(C3)C2	ALDH1A1 inh 7.1µM
CC(OC(=O)C1=COCCO1)C(=O)Nc1ccccc1C#N (stereo not drawn)	none (no result: HPGD block, PNC inhibitor)
O=C(C1CCN(S(=O)(=O)N2CCC3(CC2)OCCO3)CC1)N1CCOCC1	none
CC1CCc2c(sc(NC(=O)CCCn3cnc([N+](=O)[O-])n3)c2C(N)=O)C1 (stereo not drawn)	none (no result: HPGD block, PNC inhibitor)
COc1ccccc1OCCC(=O)NCc1ccc2c(c1)OCO2	none (no result: HPGD block, PNC inhibitor)
CCOC(=O)C1CCN(C(=O)N(C)C)CC1	PNC inhibitor inconclusive
CCOC(=O)C(CCc1ccccc1)NC(C)C(=O)N1Cc2ccccc2CC1C(=O)O (stereo not drawn)	none (no result: PNC inhibitor)
CCCOC(=O)c1c(NC(=O)CCCn2nc([N+](=O)[O-])cc2C)sc(C(=O)OC)c1C	ALDH1A1 inh inconclusive, PNC inhibitor -119.3
